Test results from the supplement of paper PMC3334620.
Whole data set: some 33,000 sequences, median “E-score (-0.5 to 0.5)” near -0.013, cut for the highest 2% near 0.3. For the sample, the highest values were picked, then their nearest neighbours and some sequences at random.

The sequences below were run against T1, Msn1 (UniProt P22148) (assay: PBM E-score (8-mer binding enrichment) (E-score (-0.5 to 0.5)); higher = stronger / more preferred TF binding). Settings: protein concentration: 200 nM; construct: GST-full length.
T1 sequence: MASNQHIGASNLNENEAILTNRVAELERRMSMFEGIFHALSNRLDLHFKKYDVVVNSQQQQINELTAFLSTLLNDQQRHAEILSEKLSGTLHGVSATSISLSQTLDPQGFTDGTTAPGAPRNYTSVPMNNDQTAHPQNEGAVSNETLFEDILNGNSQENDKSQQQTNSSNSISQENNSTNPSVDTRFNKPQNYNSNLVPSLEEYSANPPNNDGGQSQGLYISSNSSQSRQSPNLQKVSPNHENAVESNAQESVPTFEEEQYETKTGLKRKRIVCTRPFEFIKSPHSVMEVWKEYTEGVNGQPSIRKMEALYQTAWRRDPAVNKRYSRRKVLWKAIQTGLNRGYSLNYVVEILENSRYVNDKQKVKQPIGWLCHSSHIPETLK
Protocol: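 Universal 'all 10-mer' protein binding microarrays (Agilent AMADID 015681) probed with GST-tagged S. cerevisiae TFs (full-length or DBD) made by in vitro transcription/translation (PURExpress), about 100-200 nM. Bound TF was detected with fluorescent anti-GST. Each ungapped 8-mer (which stands for itself and its reverse complement) is scored by the PBM enrichment score (E-score), a modified Wilcoxon-Mann-Whitney statistic from -0.5 to +0.5, computed with the Universal PBM Analysis Suite. Scale: above 0.35 generally sequence-specific binding.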

In order of falling “PBM E-score” value:
1. AGATGTCC  0.477
2. CTATGTCC  0.461
3. AATGTCAT  0.46
4. TCCGGACA  0.453
5. CGATGTCC  0.436
6. CCCGGACA  0.425
7. AAAGACAA  0.418
8. GACAGACA  0.414
9. GCAAGGAC  0.395
10. TAAGACAA  0.395
11. AAAGACAT  0.387
12. AATGTCAC  0.381
13. TACAGACA  0.371
14. GACACGGA  0.369
15. ATAAGGAC  0.369
16. CAAGACAA  0.367
17. AATGTACT  0.364
18. ACGACATG  0.364
19. GAAGACAA  0.36
20. CACAGACA  0.36
21. CGTATGTC  0.359
22. ACAAGGAC  0.358
23. GCCGGACA  0.357
24. AGTATGTC  0.353
25. GACACGCC  0.324
26. ACAGGGAC  0.324
27. CAAGATAA  0.324
28. AATGTATA  0.323
29. ACGACATA  0.319
30. ATTGTGTC  0.314
31. AATGTACC  0.311
32. AGATGTCA  0.309
33. GTCACGGA  0.308
34. ACCGGACA  0.306
35. GGATGTCA  0.305
36. CTTGTGTC  0.304
37. TACACGGA  0.303
38. GCGACATA  0.299
39. AACAGACA  0.295
40. AATGTACA  0.294
41. GACAGAAA  0.291
42. AATGTACG  0.274
43. GTAAGGAC  0.268
44. AATGTCAG  0.254
45. TCCGGAAA  0.248
46. ACGTCATA  0.235
47. CCGACATA  0.215
48. AAAGACAC  0.213
49. ATTTCGCA  0.201
50. GACACGCA  0.198
51. GACACGGC  0.197
52. AATGTAAT  0.193
53. AAAGACAG  0.193
54. TCATCCGA  0.183
55. CAAGACAC  0.183
56. GAAGACAC  0.181
57. AACGGATA  0.18
58. ACAAGGAA  0.178
59. CGATGTAC  0.169
60. GCAGGGAC  0.163
61. ACGACATC  0.163
62. ATAAGGAT  0.161
63. CCAAGGAC  0.16
64. AGTCTCCG  0.159
65. GTACCTGA  0.149
66. CGTATGTA  0.148
67. CATGTATA  0.141
68. ATTGTGTA  0.14
69. AAAGATAA  0.14
70. ATCACGGA  0.136
71. AACAGAGT  0.128
72. TAGCAAAA  0.124
73. AACCTAAA  0.121
74. AGTACTAA  0.121
75. ACGTGAAA  0.119
76. AGAAAACT  0.116
77. CTTGTGTA  0.114
78. AGTCACAA  0.114
79. AATGCGGA  0.114
80. AGTGTCAT  0.112
81. CTATGTTC  0.103
82. AGATGTAA  0.102
83. CGTGTGTC  0.0945
84. CTCACGGA  0.0943
85. CACCGGTA  0.0943
86. ACTATACC  0.0929
87. GTCTGTGA  0.0908
88. ACGACAGG  0.0905
89. ATAAATGG  0.0876
90. GCCGGAGA  0.0857
91. AATGGGAC  0.0849
92. CGACGCCG  0.0839
93. AAAGACTT  0.0779
94. CGATGTCA  0.0775
95. CACAGACC  0.0741
96. CGTATGGC  0.0738
97. AAAGACCT  0.0725
98. ACCGGACT  0.0676
99. CAAGACAG  0.0634
100. TCCGGAGA  0.0632
101. CCAGCAAA  0.06
102. CTGAAAGC  0.0584
103. CAGAATGA  0.0577
104. CTCCAGTA  0.057
105. ATCACAGC  0.053
106. AGATGTTC  0.0457
107. CCGTGAAC  0.0411
108. CTCTACGA  0.0394
109. GACAGACC  0.0373
110. AGTATGTG  0.0347
111. ATAAGAGC  0.0327
112. ATCTTGAG  0.0323
113. AAATGAGT  0.0295
114. GGTCGGTA  0.0288
115. TAAGATAA  0.0274
116. CGTCCCGC  0.0266
117. ACTGTCAT  0.0249
118. AAAGCACG  0.0204
119. AACAGCGT  0.0185
120. TAGGCAAA  0.0155
121. AGATGTCG  0.0151
122. CGAGTTGA  0.0114
123. ACAAGGAG  0.0113
124. ACTGTCAC  0.00673
125. CCTGTTGA  -0.00042
126. TAAGACGA  -0.00272
127. ACTGTACT  -0.00421
128. AACTGAGT  -0.00489
129. CCACCCAG  -0.0137
130. AGTATGTA  -0.0186
131. ATTGTGTG  -0.0187
132. TACAGAGA  -0.0201
133. GTTTGCCA  -0.0238
134. ACCGGACG  -0.0239
135. AAGGTCCA  -0.0265
136. CACGCTAG  -0.0343
137. CGTCTAAA  -0.0424
138. CGATGTTC  -0.0457
139. GGCGAGGA  -0.0575
140. CGAGCTAG  -0.0663
141. GGATGTTA  -0.0664
142. AGATGTGA  -0.0694
143. CTATGTGC  -0.0695
144. CACTAGCA  -0.0794
145. GTCGATGA  -0.0803
146. ACCAGTCA  -0.0816
147. CACAGACG  -0.0835
148. GCCGGACC  -0.0867
149. GCCTAGTA  -0.087
150. AAAAAAGC  -0.0879
151. CGTTGGAA  -0.0918
152. GAGACCTA  -0.0946
153. ATCCTTGA  -0.0979
154. AGAGGCAA  -0.0984
155. GAAGACCA  -0.102
156. CCTGAACG  -0.104
157. GATGTATA  -0.11
158. CCCGGACC  -0.11
159. AGAACTCT  -0.119
160. CCATGGAG  -0.119
161. AACACGCC  -0.12
162. GCAAGGAA  -0.122
163. TAAGACCA  -0.13
164. AATGGAGC  -0.132
165. ACTTGCCT  -0.136
166. GATGGGGA  -0.143
167. ACAGGGAT  -0.147
168. CCCGGACG  -0.156
169. GAACAGGC  -0.164
170. AGGTCGCC  -0.164
171. AATGGCCT  -0.164
172. ACTCGAAG  -0.168
173. ACAGTGCG  -0.181
174. CGGGGTAC  -0.216
175. ATGGTGGG  -0.316
176. CGGGGGCA  -0.318
177. GCTCCCTA  -0.334
